Screening results: PubChem BioAssay, National Center for Advancing Translational Sciences (NCATS)
This is a sample that favours compounds with a hit; in the whole collection about 5.9% have one here.
RORg inh = inhibitors of mouse ROR gamma transcriptional activity; P51450; Drosophila S2 Gal4-RORgamma UAS-luciferase reporter, 20 h; Potency, µM (highest dose often 53.6 µM), for the others: at the top dose activity change, negative = inhibition, most hits filed as inhibitors; 310,000 tested, 5.4% active; AID 2551; also: % is scaled to controls: 0 for no effect and ±100 for the full control effect; nearly all actives have a fitted effect of over 60% in size
Target sequence (P51450 whole entry, looked up, the tested form may be a part): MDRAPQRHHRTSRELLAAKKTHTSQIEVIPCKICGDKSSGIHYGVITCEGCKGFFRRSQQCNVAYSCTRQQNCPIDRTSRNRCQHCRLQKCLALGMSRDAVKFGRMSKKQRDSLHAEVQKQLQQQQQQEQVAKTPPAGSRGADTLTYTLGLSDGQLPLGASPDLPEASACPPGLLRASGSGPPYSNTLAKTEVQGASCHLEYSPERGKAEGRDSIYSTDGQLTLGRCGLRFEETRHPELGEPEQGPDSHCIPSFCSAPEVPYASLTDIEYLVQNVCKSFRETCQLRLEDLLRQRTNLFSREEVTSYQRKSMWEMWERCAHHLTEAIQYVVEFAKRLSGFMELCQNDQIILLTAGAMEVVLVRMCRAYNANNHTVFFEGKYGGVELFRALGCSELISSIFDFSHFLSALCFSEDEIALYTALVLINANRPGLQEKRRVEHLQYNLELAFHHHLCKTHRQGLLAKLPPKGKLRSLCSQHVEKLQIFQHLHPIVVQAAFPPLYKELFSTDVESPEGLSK
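Stably transfected Drosophila Schneider cells are the test system, with ROR gamma fused to Gal4 and luciferase under UAS control; luminescence is read after 20 hr of 700 uM copper sulfate induction at ambient temperature.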
GLP-1R agonist = agonists of human GLP-1 receptor. P43220. HEK293 GLP-1R CRE-luciferase, luminescence, 4-6 h; cells express a hypersensitive GLP-1R form. Potency, µM (titrated, usually from 45.6 µM), without a hit: at the highest dose activation, most hits filed as activators. 380,000 tested, 0.007% active. AID 624172; also: % of control where 0% means no effect
GLP1R cytotox = cytotoxicity counter-screen for GLP-1 receptor inverse agonists; HEK293 cAMP-luciferase reporter cells, luminescence, 24 h; Potency, µM (series often up to 38.3 µM), for inactives: at the top dose activity change, negative = inhibition, hits mostly inhibitors; 410,000 tested, 0.13% active; AID 624418;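 also: loss of luciferase light is scored as toxicity; % is scaled to controls: 0 for no effect and ±100 for the full control effect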
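Cells in DMEM/10% Nu serum/1% pen-strep, 1536-well format. Pre-incubated 12 h, dosed with 23 nL compound, incubated a further 24 h. Luciferase detection, 12 min at room temp, luminescence.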
GLP-1R inv ag = inverse agonists of human GLP-1 receptor; P43220; HEK293 GLP-1R CRE-luciferase, luminescence, 24 h; GLP-1R form is constitutively active; Potency, µM (series often up to 38.3 µM), for inactives: at the highest dose activity change, negative = inhibition, usual class: inhibitors; 410,000 tested, 1.6% active; AID 624417; also: % is scaled to controls: 0 for no effect and ±100 for the full control effect; nearly all actives have a fitted effect of over 55% in size
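GLP-1R inverse agonism mode: basal reporter luminescence in engineered HEK293 cells measured after one day of compound exposure at 37 deg C, with a 12 min room-temperature detection step.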
VP16 counter = counter-screen for ROR gamma inhibitors: Gal4-VP16 reporter; Drosophila S2 Gal4-VP16 UAS-luciferase, luminescence, 20 h; Potency, µM (doses to about 53.6 µM), for inactives: at the highest dose activity, negative = inhibition, actives largely listed as inhibitors; 310,000 tested, 3.5% active;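 also: Gal4-VP16 expression switched on by copper sulfate through the metallothionein promoter; % is scaled to controls: 0 for no effect and ±100 for the full control effect; nearly all actives have a fitted effect of over 50% in size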
* = called active by the depositor; ? = inconclusive; · = no result shown; [ ] = another dose, or the depositor's remark. Calls follow the shape of the dose curve; as a rule, active = well fitted curve in the direction sought with a large enough effect; inconclusive = small, poorly fitted or top-dose-only effect, or another doubt; inactive = no such curve, though single readings can be large; an effect the other way counts as inactive or inconclusive. Potency is read from the fitted curve at half-maximal effect.

SMILES | RORg inh | GLP-1R agonist | GLP1R cytotox | GLP-1R inv ag | VP16 counter
CC(C)C[C@H](NC(=O)c1nc[nH]c1C(=O)N1CCN(C(=O)OC(C)(C)C)CC1)C(=O)OC(C)(C)C | 2.8µM* | -4% | 4% | ? | ?
COc1ccc(-c2cnnc(N/N=C/c3ccc(O)c(O)c3)n2)cc1 | ? | 24% | ? | 19% | 8.9µM*
CCCCOc1ccc(C(=O)Nc2ccc3c(c2)N(C(C)=O)CCC3)cc1 | · | · | 10% | 1.1µM* | ·
Cc1ccc(C(=O)Nc2nc(-c3ccccc3)c(-c3ccccc3)o2)cc1 | 5µM* | 1% | -13% | ? | 5.6µM*
CCOc1cc(/C=C2\CCC/C(=C\c3cc(Cl)c(O)c(OCC)c3)C2=O)cc(Cl)c1O | ? | -37% | 11µM* | 10µM* | 11µM*
COc1ccc(-n2c(C)nc3cc(C(=O)N4CCOCC4)ccc32)cc1 | 2µM* | 4% | -2% | 10% | -7%
Oc1ccccc1/C=N/NC(=S)NCCc1ccccc1 | 7.1µM* | 19% | 7% | ? | 22µM*
Cc1cc(Nc2cccc(Cl)c2Cl)n2ncnc2n1 | 13µM* | -2% | -10% | 87% | ?
CCN(CC)c1ccc(C(=O)Nc2cccc(F)c2)cc1 | ? | 25% | -29% | 5.6µM* | ?
COc1cc2c(cc1OC)/C(=C/c1ccc(Br)cc1)C(=O)OC2 | -23% | 11% | 12% | 11µM* | 0%
NC(=O)[C@H]1CCCN1C(=O)[C@H](Cc1cnc[nH]1)NC(=O)[C@@H]1CCC(=O)N1 | 5% | · | · | · | 4%
COc1ccc(C(=O)N2CCN(c3ccc(NC(=O)c4cccs4)cc3)CC2)cc1 | 35% | -3% | -5% | -2% | -8%
CCC(C)c1ccccc1NC(=S)NC(=O)c1ccco1 (stereo not given) | 3.5µM* | 5% | -24% | ? | 3.2µM*
COC(=O)c1c(N)sc2c1CCN(c1ncc(C(F)(F)F)cc1Cl)C2 | 1.6µM* | 21% | 0% | ? | ?
Cc1ccc2sc(NNC(=O)C3=COCCO3)nc2c1C | 5.6µM* | 10% | 1% | -4% | ?
COC(=O)CC1C(C)(C)C(OC(C)=O)C2[C@H](OC(C)=O)[C@]34O[C@]2(O)[C@]1(C)C3CC[C@]1(C)C4=CC(=O)OC1c1ccoc1 (stereo not given in full) | 4% | · | · | · | -8%
CCC1Oc2ccc(Cl)cc2N(CC(=O)NCCc2ccc(Cl)cc2)C1=O (stereo not given) | · | · | 0% | -3% | ·
COc1ccc(Cn2ccc3nc(C)c(C(=O)Nc4ccc(OC(F)(F)F)cc4)cc3c2=O)cc1 | · | · | -23% | ? | ·
O=C1CCc2cc(S(=O)(=O)N3CCC(C(=O)NC4CCCC4)CC3)ccc2N1 | -15% | -7% | -14% | 11% | 6%
Cc1ccccc1OCCCCn1nnc2sc3c(c2c1=O)CCC(C)C3 (stereo not given) | · | · | -5% | 3% | ·
Cc1ccccc1NC(=S)NCCSc1ccc(Cl)cc1 | 2.2µM* | 14% | ? | ? | ?
COc1ccc(-c2cnn(-c3ccccc3)c2N)cc1OC | 10% | 1% | 14% | 32% | -6%
COc1cccc(/C=N/n2c(C3CCCCC3)n[nH]c2=S)c1O | 10µM* | 11% | -4% | -5% | 13µM*
COc1ccc(-c2cc(C3C4C=CCC(C)C4C(=O)N3Cc3ccccc3)ccc2F)cc1OC (stereo not given) | ? | · | · | · | 8%
CC(=O)c1ccc(OCC(=O)N2CCCC2c2ccc3c(c2)OCCCO3)cc1 (stereo not given) | · | 10% | -1% | 7% | ·
SMILES | RORg inh | GLP-1R agonist | GLP1R cytotox | GLP-1R inv ag | VP16 counter
CCOc1cccc2sc(Nc3nc4ccc(NC(C)=O)cc4s3)nc12 | 3.5µM* | -4% | -13% | -26% | 4µM*
Cc1cc(/C=C\c2ccccc2)nc2ccccc12 | 11µM* | 4% | 9% | ? | -7%
Cc1ccc(/C=c2/sc3nnc(-c4ccccc4Cl)n3c2=O)o1 | 4.5µM* | -2% | 2% | -16% | ?
N#CCCn1c(=O)c(-c2cc(F)cc(F)c2)nc2cnc(Nc3ccccc3)nc21 | 11% | · | · | · | -2%
Cn1c(CNc2ccc(Cl)cc2)nnc1SCC#N | 8% | -6% | 5% | 0% | 4%
CCCCNC(=S)NCc1ccc2[nH]c3c(c2c1)CCCC3 | 5µM* | -2% | ? | ? | 10µM*
CC(=O)c1ccc(NC(=O)CN(C)S(=O)(=O)c2cc3c(cc2Cl)NC(=O)CO3)cc1 | · | · | 1% | 19% | ·
O=C(Nc1nnc(-c2ccc(F)cc2)o1)c1cccc([N+](=O)[O-])c1 | 0.4µM* | 0% | 0% | -16% | 0.79µM*
O=C(c1cccc([N+](=O)[O-])c1)N1CCN(c2ccc(Nc3ccccc3)nn2)CC1 | · | · | 9% | -13% | ·
COc1ccc(NC(=O)CN(C)C(=O)c2ccc(=O)[nH]c2)cc1 | ? | 4% | 7% | 5% | ?
CCSc1nnc(NC(=O)c2cc(C)nc3ccccc23)s1 | -8% | -3% | -7% | -15% | -7%
CCCCOc1ccc(CSC2=NCCN2)cc1[N+](=O)[O-] | -5% | -6% | ? | 10µM* | -6%
O=[N+]([O-])c1cccc(S(=O)(=O)NCCNS(=O)(=O)c2cccc([N+](=O)[O-])c2)c1 | 36% | 5% | · | · | 1%
C/C=C(\C=C\[C@@H](C)C/C=C/CC/C=C/C=C\C[C@@H](OC)/C(C)=C\C=C(C)C)CC(=O)O | -2% | · | · | · | -2%
CCOc1ccc(NC(=S)NC23CN4CN(CN(C4)C2)C3)cc1 | -28% | 0% | 4% | 15% | -7%
CC(NC(=O)CN1C(=O)COc2ccc(Cl)cc21)c1ccccc1 (stereo not given) | · | · | 1% | 6% | ·
CCOC(=O)Cc1csc(NC(=S)NC(=O)c2ccc([N+](=O)[O-])cc2)n1 | 10µM* | 0% | -24% | 0% | ?
CCOC(=O)c1c(C)n(C)c2ccc(OCC(O)Cn3c(C)nc4ccccc43)cc12 (stereo not given) | -21% | -20% | ? | 0% | -13%
FC(F)Oc1ccc(/C=N/NC(=S)Nc2cc(C(F)(F)F)ccc2Cl)cc1 | 1.3µM* | -15% | -1% | 8% | 5.6µM*
CC(=O)/C=C/n1c(=S)oc2ccccc21 | 2.8µM* | -2% | 11µM* | ? | 3.2µM*
